This note sets out measurements from PubChem BioAssay AID2462 (Broad Institute, 2010).

In all, about 330,000 compounds went through this assay and about 220 (0.067%) were called active. This is one part of a sample in which actives are shown more often than they occur. A number with no mark means an inactive call.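 The calls were made as follows: active = over half of replicate activation scores above 10%, or exactly half above 10 with the replicate mean above 10; inconclusive = replicate mean below 10 yet half the replicates above 10; inactive = over half of replicates below 10.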

A short description of the test: caspase 3/7 activation in MEF A1-2A-BIM cells, primary screen, A1 inhibitor project, cell-based, luminescence, HTS (AID 2462). The settings on record: Caspase-Glo 3/7 luminescence, 3 h, active compounds read high, percent of clofoctol response, vehicle zero, concentration not given here.
As for `CC(=O)c1ccccc1NC(=O)C1CC(=O)N(c2ccc3c(c2)OCCO3)C1` (stereo not drawn), the caspase activation is 0.41%.

Regarding `CCn1ncc(CNC(=O)C2(C)CC2(Br)Br)c1C` (stereo not drawn), the caspase activation was -0.282%.

Regarding `Cc1cc(C)nc(NNC2=CC(=O)CC(C)(C)C2)n1`, the caspase activation was -0.196%.

As for `CCC(C)NC(=O)N[C@@H](CCSC)C(=O)O` (stereo partly drawn), the caspase activation was 0.604%.

For the compound `COc1ccc(CNC(=O)c2ccc(NS(=O)(=O)c3ccc4[nH]c(=O)[nH]c4c3)cc2)cc1OC`, the caspase activation was -0.468%.

For the compound `CCOC(=O)c1c(NC(=O)CCCN2CCOCC2)sc2c1CC(C)(C)OC2`, the caspase activation is -0.683%.

Take `Cc1ccc(C(C[N+](=O)[O-])c2c(C)cc3ccccn23)cc1` (stereo not drawn): the caspase activation was 1.62%.

As for `CC12CCC(C(=O)N(NC(=O)c3ccccc3O)C1=O)C2(C)C` (stereo not drawn), the caspase activation was 1.44%.

Consider `FC(F)(F)c1ccnc(Oc2ccc(C3=NCCS3)cc2)c1`, for which the caspase activation was -5.34%.

Turning to `COc1ccc(NC(=O)/C(Cl)=C(/Cl)S(=O)Cc2ccc(C)cc2)cn1` (stereo not drawn), the caspase activation is 7.8% (active).

On to `CCCN(c1ccc(C)cc1)c1nc(=O)c2cccnc2s1`, for which the caspase activation was 0.23%.

Take `COc1ccc(OCC(=O)NN2Cc3ccccc3C2=N)cc1`: the caspase activation was 1.26%.

For the compound `CCOC(=O)c1c(C)n(C)c2ccc(OC)c(NS(=O)(=O)CC)c12`, the caspase activation is -0.135%.

As to `CN(C)c1ccc(Nc2c3c4c(cccc4n(C)c2=O)C(=O)c2ccccc2-3)cc1`, the caspase activation is -0.124%.

With `C/C(=C/C(=O)N1CCN(C)CC1)C(=O)O`, the caspase activation was 0.653%.

Regarding `COCCCNC(=O)C1CCN(c2ccc(N3CCOCC3)nn2)CC1`, the caspase activation was 0.283%.

As for `COc1ccc(-c2n[nH]c3c2CN(C(=O)c2ccc(F)cc2)CC3)cc1`, the caspase activation was 1.44%.

In the case of `CC(=O)Nc1ccc(Sc2ccccc2C(=O)N2CCCC2)cn1`, the caspase activation is 0.126%.

Regarding `CCOC(=O)C1=C(CN2CCc3ccccc32)NC(=O)NC1c1cc(C)ccc1C` (stereo not drawn), the caspase activation was -0.324%.

Consider `Cc1ccc(/C=C/C(=O)OCC(=O)NCc2ccc(Cl)cc2)o1`, for which the caspase activation was -0.527%.

Take `CCOC(=O)/C(=N\Nc1ccccc1[N+](=O)[O-])c1csc(Nc2ccccc2)n1`: the caspase activation was -0.494%.

For `Cc1c(C(=O)NNC(=O)c2ccncc2)oc2ccccc12`, the caspase activation is -1.06%.

On to `CNC(=O)COc1ccc(S(=O)(=O)Nc2ccccc2)cc1`, for which the caspase activation was -0.951%.

For the compound `CCC(C)(C)c1ccc(OCC(=O)N(C)C)c(C(C)(C)CC)c1`, the caspase activation was -0.559%.

On to `O=C(Nc1nnc(C2=COCCO2)o1)c1ccc([N+](=O)[O-])s1`, for which the caspase activation is -4.99%.

As for `Cc1cc(NC(=O)CSc2nc3ccccc3n2CC(C)C)no1`, the caspase activation was 0.633%.

Consider `Cn1c(CCCOc2ccc(Cl)cc2Cl)n[nH]c1=S`, for which the caspase activation is -0.629%.

Take `O=C(C1CCCO1)N1CCN(C(=S)NC2CC2)CC1` (stereo not drawn): the caspase activation is -0.789%.

On to `COC(=O)CNC(=O)c1ccc2c(c1)S(=O)(=O)c1ccccc1C2=O`, for which the caspase activation was -0.413%.

`O=C(CSc1nc(Nc2ccccc2)nc(N2CCOCC2)n1)Nc1cc(Cl)ccc1O`: the caspase activation is 0.376%.

In the case of `O=C(O)CC1S/C(=N\N=C/c2ccccc2O)N(c2ccc(O)cc2)C1=O` (stereo not drawn), the caspase activation is 0.687%.

With `N#CCSc1nc(-c2ccccc2)nc2ccc(F)cc12`, the caspase activation was 1.31%.

Consider `CC(C)CNC(=S)NNC(=O)c1ccccc1OC(F)F`, for which the caspase activation is 1.35%.

`COc1cc(-c2nnc(NC(=O)C3=COCCO3)o2)cc(OC)c1OC`: the caspase activation was 0.457%.

As to `COc1ccc(CCNC(=O)CN(C)S(=O)(=O)c2ccc3nc(C)sc3c2)cc1OC`, the caspase activation is -2.31%.

Regarding `O=C(Nc1ccc(Cl)c(Cl)c1)c1ccccc1NC(=O)C1CC=CCC1C(=O)O` (stereo not drawn), the caspase activation is -2.01%.

Consider `CC(C)CC(=O)c1c[nH]c(C(=O)NCc2ccccc2)c1`, for which the caspase activation was 6.29% (active).

For `COC(=O)Cn1cc(/C=C/[N+](=O)[O-])c2ccccc21`, the caspase activation was 1.03%.

On to `CCOc1ccc(Br)cc1S(=O)(=O)Nc1ccc(S(=O)(=O)Nc2cc(C)on2)cc1`, for which the caspase activation was 1.21%.

Turning to `CCOC(=O)CSc1ccccn1`, the caspase activation was -0.651%.

With `Cn1c(C(=O)O)ccc1S(=O)(=O)N(Cc1ccccc1)Cc1ccccc1`, the caspase activation is -0.442%.

Regarding `CCC(C)N(C(=O)COC(=O)C1C(C(=O)OC)=C(C)NC(C)=C1C(=O)OC)C1CCS(=O)(=O)C1` (stereo not drawn), the caspase activation is -0.124%.

Consider `O=C(NCc1ccccc1)C1=C[C@@H](C2CCCCC2)C[C@@H](OCc2ccc(CO)cc2)O1`, for which the caspase activation is 1.39%.

`Cc1ccc2cc3cc(C(=O)N4CCCCCC4)oc3nc2c1`: the caspase activation is 0.083%.

As for `CCN(CC(=O)Nc1ccc(OC)cc1)C(=O)CSCc1ccc(C)cc1`, the caspase activation was -0.709%.

On to `CCOc1ccccc1NC(=O)NC1CCCCCCC1`, for which the caspase activation is -0.841%.

`COc1cc2c(cc1NC(=O)COC(=O)/C=C/c1ccccc1)oc1ccccc12`: the caspase activation was 8.52% (active).

Turning to `CC(=O)C(C)n1cnc2scc(-c3ccc(C)cc3)c2c1=O` (stereo not drawn), the caspase activation is 0.409%.

For the compound `O=C(O)c1cccnc1Sc1ncnc2sc3c(c12)CCC3`, the caspase activation was -0.234%.

With `COc1ccc(C(=O)NCCSc2ccccc2C)cc1`, the caspase activation was -1.26%.

On to `NC1=NC(=O)C(Cc2cccc(Cl)c2)S1` (stereo not drawn), for which the caspase activation was -0.108%.

`CC(C)(O)C#Cc1ncc(C(F)(F)F)cc1Cl`: the caspase activation was 0.0403%.

Regarding `COCCn1c(N)c(NCc2ccccc2)c(=O)[nH]c1=O`, the caspase activation is -0.132%.

Turning to `Cc1cc(NC(=O)CSc2nnc(-c3ccco3)n2N)no1`, the caspase activation was -0.817%.

On to `Cc1ccc(S(=O)(=O)N(CC(O)CN2C(=O)NC(C)(C)C2=O)c2cccc([N+](=O)[O-])c2)cc1` (stereo not drawn), for which the caspase activation was 0.0755%.

For `O=[N+]([O-])/C=C/c1ccc2c(ccn2Cc2ccccc2)c1`, the caspase activation is 9.93% (active).

As for `COc1cc(SC#N)ccc1N=Cc1c(C)[nH]n(-c2ccc(C)cc2)c1=O`, the caspase activation was 11.1% (active).

Take `COc1ccc(N2CCN(C(=O)CCSCc3ccccc3F)CC2)cc1`: the caspase activation is -0.325%.
